# From PubChem BioAssay (NCATS)
# Results filed as inconclusive are left out. Activity calls are given as the source filed them. The call rests on the fitted dose curve; in most records, active means well fitted cell-killing curve with a large enough effect; inconclusive means small, poorly fitted or top-dose-only effect; inactive means flat fitted curve, though single readings scatter. Square brackets hold non-standard residues; d marks the D form. Peptide text beside a SMILES is read from it. * marks the point of attachment. ξ: configuration not given here. Hexanoyl = CCCCCC(=O)*; ξL = CC(C)CC(N)C(=O)O
# Assay: Panc-1005 Cancer Cell Toxicity qHTS against the NCATS CANVASS Library (AID 1347349); further: nearly all actives have a fitted effect of over 60% in size
# Conditions: Panc-1005 viability, CellTiter-Glo luminescence, 72 h; series mostly up to 38.3 µM; activity change, negative = cytotoxicity: at the top concentration
# Text: Natural products and their derivatives continue to be wellsprings of nascent therapeutic potential. However, many laboratories have limited resources for biological evaluation, leaving their previously isolated or synthesized compounds largely or completely untested. To address this issue, the Canvass library of natural products was assembled (https://tripod.nih.gov/canvass), in collaboration with academic and industry researchers, for quantitative high-throughput screening (qHTS) across a diverse set of cell-based and biochemical assays. The pure (>85% purity by liquid chromatography/mass spectrometry [LC/MS]) Canvass library of 346 natural products were submitted by 45 academic laboratories and companies around the world. We collected pure natural products to circumvent deconvolution and structure elucidation due to time and resource limitations. The library was formatted into 1536-well plates and evaluated in 50 qHTS (in an 11-pnt concentration series) bioassays with broad scope of disease-relevant mechanisms. The resulting data set from 50 different assays was then systematically analyzed to identify overall trends and specific natural products with interesting biological activities. Reported herein are the results of each individual qHTS and their corresponding assay protocol. National Center for Advancing Translational Sciences (NCATS), Rockville, MD National Institute of Health (NIH), Bethesda, Maryland
# Cancer Cell Toxicity protocol for cell lines COV-362, OV-KATE, OV-SAHO, UWB1.289, UWB1.289-WTBRCA1, HEK-293, HPAF-II, Panc-1005, SW1088, or U-118MG. 1. In a 1536 well, white solid bottom tissue culture plates (Corning 7494), corresponding cells (COV-362, OV-KATE, OV-SAHO, UWB1.289, UWB1.289-WTBRCA1, HEK-293, HPAF-II, Panc-1005, SW1088, or U-118MG) were dispensed in each well at a final concentration of 1000 cells / well (6uL volume) using the Multidrop Combi (Thermo Fisher Scientific) dispenser. 2. The plates were incubated for 4 hours at 37 degrees C/5% CO2/95% Rh. 3. Compounds were pin transferred (~23nL volume) via Wako Pin-tool (Wako Automation, Richmond VA) equipped with a 1536 pin head. The assay plates were treated with compounds in an 11-pnt concentration series with a final concentration range of […] to 85uM. 4. Bortezomib was used as a single dose control (0.5mM column 4, rows 1 - 32) at a final concentration of 1.9uM and as a 16pnt titration (1mM; 1:2 dilution; 16-points; n = 2; column 3, rows 1 - 32) with final concentration range of 0.1nM - 3.8uM. 5. The assay plates were incubated for 72 hours at 37 degrees C/5% CO2/95% Rh. 6. 3uL CellTiter-Glo detection reagent was then added to the plates (columns 2 - 48, rows 1 - 32) and incubated at room temperature for additional 15min. 7. Luminescence signal was acquired via the ViewLux plate reader (PerkinElmer) using a clear filter, 2 second exposure and 2x binning settings.
# On the % scale 0 is the no-effect control and ±100 the full control effect; potency means the concentration at half of the fitted maximal effect.
SMILES,"activity change, negative = cytotoxicity",Potency
[C-]#[N+][C@@]12C(=O)[C@@H]3[C@@H](O[C@@]4(C(=O)N(C)c5cccc1c54)C3(C)C)C(=O)[C@@]2(C)C=C,9.69% (inactive),
C=C(Cl)[C@](Cl)(CBr)CC[C@@H](Br)C(C)(C)Cl,,3.75 µM (active)
C=C(C)C(=O)O[C@H]1C[C@@]2(C)OC(=CC2=O)/C(C)=C\[C@H]2OC(=O)C(=C)[C@H]12,,1.88 µM (active)
C/C(=C\[C@H](C)C(=O)/C=C/CC1CC(=O)NC(=O)C1)[C@@H]1OC(=O)CCCC/C=C/[C@H](O)[C@@H](O)[C@@H]1C,,14.9 µM (active)
C/C=C1/C2=CCCN3C(=O)O[C@H]([C@H]1O)[C@H]23,-24.8% (inactive),
O=Cc1ccc2n1C[C@]1(C[C@H](O)[C@@H](CO)O1)OC2,3.26% (inactive),
C[C@H]1C=C[C@H]2CCCC[C@@H]2[C@H]1C(=O)[C@H]1CC2=C(C(=O)O)CCN2C1=O,2.37% (inactive),
CO[C@@H](C[C@@H](C)[C@@H](O)/C=C/C=C/CNC(=O)C(C)(C)[C@H](O)\C(C)=C/C=C\C=C\Cc1cnco1)[C@]1(O)[C@@H](C)C(=O)N(C)[C@@]12COC2=O,12.2% (inactive),
COc1cc2c(c(O)c1O)C(=O)c1c(coc1C)C2=O,,9.43 µM (active)
COc1ccc(-c2oc3cc(OC)cc(OC)c3c(=O)c2O)cc1,-16.5% (inactive),
CN1CC[C@@]2([C@@]34CCN(C)[C@@H]3Nc3ccccc34)c3ccccc3N[C@@H]12,-5.38% (inactive),
COC(=O)c1cc2cc3c(c(O)c2c(=O)o1)OC1(CC3)CC2=C(O1)C(=O)c1c(O)c(OC)cc(OC)c1C2=O (stereo not given),,21.1 µM (active)
C=C1C(=O)O[C@H]2[C@H]1CCC(C)=C1CC[C@@](C)(O)[C@@H]12,,16.8 µM (active)
COc1cc2oc3ccccc3c(=O)c2cc1OC,-23% [at 76 µM] (inactive),
O=C1CCC(=O)N(O)CCCCCNC(=O)CCC(=O)N(O)CCCCCNC(=O)CCC(=O)N(O)CCCCCN1,,8.41 µM (active)
COc1cc2c(cc1OC)[C@@H](c1ccc3c(c1)OCO3)C(C)[C@@H](C)C2=O (stereo not given in full),-6.26% (inactive),
O=C1CC2OCC=C3CN4C5CC3C2[C@@H]2N1c1ccccc1[C@]52C[C@@H]4C1=C[C@H]2C3CC4N(CC[C@@]45c4ccccc4N(C1=O)[C@@H]25)C/C3=C/CO (stereo not given in full),,16.8 µM (active)
C/C=C(/C)c1cc(O)c(C)c2c1Oc1cc(O)cc(C)c1C(=O)O2,-18.3% (inactive),
CC(=O)Oc1cc2c(c(OC(C)=O)c1C1CCc3cc(Cl)c(Cl)n31)C(=O)n1c-2cc(Cl)c1Cl (stereo not given),,6.68 µM (active)
O=C1c2c(O)cc(O)cc2OC(c2ccc(O)cc2)C1O (stereo not given),0% (inactive),

SMILES,"activity change, negative = cytotoxicity",Potency
CC(C)=CC[C@H]1C[C@@]2(CC=C(C)C)C(=O)[C@](CC=C(C)C)(C(=O)C(C(=O)c3ccccc3)=C2O)C1(C)C,,13.3 µM (active)
O=C1OC(CCO)c2cccc(O)c21 (stereo not given),6.22% (inactive),
C[C@@]12CCC[C@@](C)(C(=O)OP(=O)(O)OC[C@H]3O[C@@H](n4cnc5c(N)ncnc54)[C@H](O)[C@@H]3O)[C@H]1C[C@@H](O)[C@@]13C[C@@H](CC[C@@H]21)[C@](C)(O)C3,-19.6% (inactive),
C=C[C@](Cl)(CBr)CCC=C(C)C,-10.1% (inactive),
COc1ccc([C@@H]2c3cc4c(cc3C(=O)C(C)C2C)OCO4)cc1OC (stereo not given in full),9.27% (inactive),
CC[C@@H](C)[C@H]1NC(=O)C(CC(C)C)NC(=O)[C@@H](CC(C)C)NC(=O)[C@H](Cc2c[nH]c3ccccc23)NC(=O)CNC(=O)[C@@H](CC(N)=O)NC1=O (stereo partly drawn) (cyclo(GW[dL][ξL][dI][dN])),-13.9% (inactive),
C/C=C(/CO)C(=O)O[C@@H]1[C@H](O)[C@@H](C(=O)OC)O[C@@H]2C[C@H]3OC(n4cnc5c(N)ncnc54)[C@H](OC)[C@H]3O[C@@]12O (stereo not given in full),-2.26% (inactive),
COc1cc(C2OCC3C(c4ccc(O)c(OC)c4)OCC23)ccc1O (stereo not given),-5.51% [at 7.64 µM] (inactive),
COC1C(C)OC(OCC23C[C@@H]4[C@H](C)CC[C@H]4C4(C=O)CC2C=C(C(C)C)C34C(=O)O)[C@@H](O)[C@H]1O (stereo not given in full),-4.79% (inactive),
CC(=O)c1c(C)cc2c(c1O)C(=O)c1c(O)cc(O)cc1C2=O,4.1% (inactive),
C[C@@]12CCC[C@@](C)(C(=O)O)[C@H]1CC[C@@]13C[C@@H](CC[C@H]12)[C@](C)(O)C3,16.4% (inactive),
CCCCCC(=O)N[C@@H](CC(C)C)C(=O)N[C@H](C=O)CCC(=O)O (Hexanoyl-Leu-Glu-aldehyde),-3.84% (inactive),
CC(C)=CCC[C@]1(C)[C@H]2CC(=O)[C@@]3(CO3)[C@@H]1C2,7.64% (inactive),
C=C(C)CC[C@H](Cc1c(O)cc(O)c2c1O[C@H](c1ccc(O)cc1)CC2=O)C(=C)C,-29.8% (inactive),
COc1ccc([C@@H]2CC(=O)c3c(cc(O)c(C/C=C(\C)CCC=C(C)C)c3O)O2)cc1,-16.1% [at 7.64 µM] (inactive),
O=c1cc(-c2ccc(O)cc2)oc2cc(O)c([C@@H]3OC(CO)[C@H](O)[C@@H](O)[C@H]3O)c(O)c12 (stereo not given in full),1.22% (inactive),
C[C@@H]1CC[C@]2(C(=O)O)CC[C@]3(C)C(=C2[C@H]1C)CC[C@@H]1[C@@]2(C)CC[C@H](O)C(C)(C)[C@@H]2CC[C@]13C,,21.1 µM (active)
CCC(=O)CCCCC[C@@H]1NC(=O)[C@H]2CCCCN2C(=O)[C@H](C(C)C)NC(=O)[C@H](Cc2cn(OC)c3ccccc23)NC1=O,,4.21 µM (active)
C=C[C@]1(C)CC[C@@H]([C@H](C)C(=O)/C=C/C(C)(C)O)O1,-18.6% (inactive),
CCCc1c2c([nH]c(=O)c1C)C(=O)c1[nH]c(=O)c(C)c(CCC)c1C2=O,,10.6 µM (active)
